# Assay results taken from the supplement of paper PMC12645437, “Orthogonal IMiD-Degron Pairs Induce Selective Protein Degradation in Cells” (ACS Chemical Biology, 2025).
# Over roughly 8,300 sequences, “log2 fold change of degron read counts, EGFP-low vs EGFP+ sorted cells (limma voom), compound-induced degradation” has its median near -1.1; the highest 2% begin near 3.2. This excerpt belongs to a sample that is enriched for the highest values.
# T1: CRBN, Q96SW2
# T1 chain: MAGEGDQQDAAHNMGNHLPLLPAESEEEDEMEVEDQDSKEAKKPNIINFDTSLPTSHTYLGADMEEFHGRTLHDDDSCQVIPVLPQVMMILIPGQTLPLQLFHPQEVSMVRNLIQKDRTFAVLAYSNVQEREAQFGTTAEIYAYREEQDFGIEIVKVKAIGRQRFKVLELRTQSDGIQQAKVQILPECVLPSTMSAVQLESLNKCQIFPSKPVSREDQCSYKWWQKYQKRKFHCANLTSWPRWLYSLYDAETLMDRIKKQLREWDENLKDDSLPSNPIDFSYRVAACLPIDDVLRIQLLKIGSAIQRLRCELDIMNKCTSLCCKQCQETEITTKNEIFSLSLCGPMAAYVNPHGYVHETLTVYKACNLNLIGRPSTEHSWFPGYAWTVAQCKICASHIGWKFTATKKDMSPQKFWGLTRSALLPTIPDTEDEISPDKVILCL
# Biological target: T1, CRBN, Q96SW2
# Assay: log2 fold change of degron read counts, EGFP-low vs EGFP+ sorted cells (limma voom), compound-induced degradation; higher = more compound-induced degradation of the degron-EGFP fusion; degrons are variants of IKZF1/3 zinc finger 2; compound dose not given here
# Details: Jurkat, 18 h
# [1] = compound: compound 19 (5-tert-butyl-thalidomide)
# [2] = compound: compound 22 (5-morpholino-thalidomide)
# [3] = compound: compound 33 (diphenyl IMiD analogue)
# 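Further: pooled lentiviral library of zinc finger degron-EGFP fusions in mCherry-positive Jurkat cells, FACS-sorted after compound exposure, with degron abundance counted by next-generation sequencing.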
Sequence,log2 fold change of degron read counts [1],log2 fold change of degron read counts [2],log2 fold change of degron read counts [3],log2 fold change of degron read counts (compound: thalidomide)
"LECPICGFPCTQKGNLLRHIKL [46L_47E_49P_50I_52G_53F_54P_55C_67L_, Q9UKT9]",-1.29,-1.77,-0.153,1.04
"FGCNQCGHHFTQKGNLLRHIKL [46F_47G_49N_50Q_52G_53H_54H_55F_67L_, Q9UKT9]",-2.24,-2.34,-1.76,-1.83
"FGCEICGHTFTQKGNLLRHIKL [46F_47G_49E_50I_52G_53H_54T_55F_67L_, Q9UKT9]",-3.25,-2.98,-3.48,-3.14
"FMCEICGHIFTQKGNLLRHIKL [46F_47M_49E_50I_52G_53H_54I_55F_67L_, Q9UKT9]",-2.42,-2.92,-1.97,-2.73
"LQCNQCGFNCTQKGNLLRHIKL [46L_47Q_49N_50Q_52G_53F_54N_55C_67L_, Q9UKT9]",-2.28,-2.12,-2.51,-1.67
"FHCPICGHHFTQKGNLLRHIKL [46F_47H_49P_50I_52G_53H_54H_55F_67L_, Q9UKT9]",-1.89,-2.04,-1.22,-1.88
"FDCNVCGAQFTQKGNLLRHIKL [46F_47D_49N_50V_52G_53A_54Q_55F_67L_, Q9UKT9]",-1.58,-1.29,-0.82,-0.778
"FVCEQCGAGFTQKGNLLRHIKL [46F_47V_49E_50Q_52G_53A_54G_55F_67L_, Q9UKT9]",-1.4,-0.248,0.586,1.2
